# From PubChem BioAssay (EPA / NIEHS)
# Inconclusive results are not listed. Calls of active or inactive are those of the source. The calls were made as follows: active = hit-call score of the fitted dose curve at least 0.9, where 1 is the maximum; inconclusive = response in the unintended direction; inactive = score below 0.9.
# How the values were obtained:
# [1] = molecular target: Beta-2 adrenergic receptor (Homo sapiens) (UniProt P07550); test: NVS_GPCR_hAdrb2: NovaScreen (NVS) G Protein-Coupled Receptor Assay for human Adrenergic, Beta 2 Receptor (Adrb2) (AID 2283261)
# Sequence of Beta-2 adrenergic receptor (Homo sapiens) (P07550 whole entry, looked up): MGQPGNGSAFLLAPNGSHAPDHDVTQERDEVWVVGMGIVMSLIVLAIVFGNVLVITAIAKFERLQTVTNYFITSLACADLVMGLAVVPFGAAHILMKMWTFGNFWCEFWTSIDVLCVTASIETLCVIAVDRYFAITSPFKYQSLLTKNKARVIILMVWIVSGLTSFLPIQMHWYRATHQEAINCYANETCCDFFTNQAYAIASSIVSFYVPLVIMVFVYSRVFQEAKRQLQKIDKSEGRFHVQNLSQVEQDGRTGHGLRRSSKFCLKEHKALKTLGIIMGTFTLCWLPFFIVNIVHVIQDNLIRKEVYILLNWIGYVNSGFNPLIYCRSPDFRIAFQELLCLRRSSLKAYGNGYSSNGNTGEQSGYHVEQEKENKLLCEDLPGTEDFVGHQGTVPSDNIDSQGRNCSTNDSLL
# Procedure: (§1) NVS_GPCR_hAdrb2 is a biochemical, single-readout assay that uses extracted gene-proteins from CHO in a cell-free assay. Measurements were taken 1 hour after chemical dosing in a 96-well plate.NVS_GPCR_hAdrb2 is one of one assay component(s) measured or calculated from the NVS_GPCR_hAdrb2 assay. It is designed to make measurements of radioligand binding, a form of binding reporter, as detected with scintillation counting signals by Filter-based radiodetection technology.Data from the assay component NVS_GPCR_hAdrb2 was analyzed into 1 assay endpoint. This assay endpoint, NVS_GPCR_hAdrb2, was analyzed in the positive analysis fitting direction relative to DMSO as the negative control and baseline of activity. Using a type of binding reporter, loss-of-signal activity can be used to understand changes in the binding as they relate to the gene ADRB2. Furthermore, this assay endpoint can be referred to as a primary readout, because the performed assay has only produced 1 assay endpoint. To generalize the intended target to other relatable targets, this assay endpoint is annotated to the gpcr intended target family, where the subfamily is rhodopsin-like receptor.
# (§2) Binding assays used specific radioligands (tritiated, iodinated) with non-radioactive competitive displacement ligands in agonist or antagonist protocols (as indicated) and various reference compounds and inhibitors to titrate specific binding to receptors and transporters. Most enzyme assays (CYPs, kinases, phosphatases, proteases, HDACs) used recombinant protein and specific substrates (fluorescence mostly, some colorimetric and radioactive) and inhibitors, followed by a biochemical separation of substrate and product. All assays for the biochemical HTS were initially run in duplicate at a single concentration (10 uM for CYP450 assays and 25 uM for all others). […] Each assay was run with positive and negative controls, and concurrent controls on every plate. The follow-up (secondary) screen tested active chemical-pairs in concentration series, as well as a few additional assays not tested in the primary screen, some selected negative inactives, and several cases re-run in the concentration series for confirmatory purposes.
# [2] = molecular target: human Histamine 1 Receptor (H1), HRH1 (gene 3269) (UniProt P35367); test: NVS_GPCR_hH1: NovaScreen (NVS) G Protein-Coupled Receptor Assay for human Histamine 1 Receptor (H1) (AID 2283268)
# Sequence of human Histamine 1 Receptor (H1), HRH1 (gene 3269) (P35367 whole entry, looked up): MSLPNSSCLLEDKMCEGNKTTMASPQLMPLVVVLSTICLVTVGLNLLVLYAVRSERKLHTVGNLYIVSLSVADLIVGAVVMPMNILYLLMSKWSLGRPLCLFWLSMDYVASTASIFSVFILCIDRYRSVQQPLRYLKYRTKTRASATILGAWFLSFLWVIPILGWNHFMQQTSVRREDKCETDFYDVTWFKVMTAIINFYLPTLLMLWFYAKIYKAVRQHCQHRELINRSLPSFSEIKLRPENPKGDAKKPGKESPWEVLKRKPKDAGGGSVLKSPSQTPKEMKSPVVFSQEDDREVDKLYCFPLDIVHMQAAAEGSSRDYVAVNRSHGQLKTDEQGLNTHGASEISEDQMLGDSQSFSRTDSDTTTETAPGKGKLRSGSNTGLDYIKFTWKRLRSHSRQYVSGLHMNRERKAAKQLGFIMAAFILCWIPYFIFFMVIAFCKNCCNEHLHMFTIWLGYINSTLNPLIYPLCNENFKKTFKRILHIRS
# Procedure, shortened: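 Cell-free radioligand displacement at human H1 receptor, 1 h, filter scintillation counting; primary screen 25 uM in duplicate, hits in concentration series; loss of binding fitted vs DMSO.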
# [3] = molecular target: human Dopamine Receptor D4.4 (DRD4.4), DRD4 (gene 1815) (UniProt P21917); test: NVS_GPCR_hDRD4.4: NovaScreen (NVS) G Protein-Coupled Receptor Assay for human Dopamine Receptor D4.4 (DRD4.4) (AID 2283264)
# Sequence of human Dopamine Receptor D4.4 (DRD4.4), DRD4 (gene 1815) (P21917 whole entry, looked up): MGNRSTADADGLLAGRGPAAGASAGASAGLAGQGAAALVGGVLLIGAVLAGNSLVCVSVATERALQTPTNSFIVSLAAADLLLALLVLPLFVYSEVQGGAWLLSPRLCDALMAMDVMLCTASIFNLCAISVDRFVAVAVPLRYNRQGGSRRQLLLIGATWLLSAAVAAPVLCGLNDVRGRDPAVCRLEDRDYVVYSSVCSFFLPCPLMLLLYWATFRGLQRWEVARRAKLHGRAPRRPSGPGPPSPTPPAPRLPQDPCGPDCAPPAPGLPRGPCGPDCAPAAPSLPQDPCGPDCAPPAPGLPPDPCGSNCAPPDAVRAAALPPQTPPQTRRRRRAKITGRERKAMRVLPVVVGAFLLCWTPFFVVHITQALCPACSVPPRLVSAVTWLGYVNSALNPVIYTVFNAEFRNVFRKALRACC
# Procedure, shortened: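 Radioligand displacement on human DRD4.4 from CHO-derived membranes, 1 hour incubation, bound counts read by filtration and scintillation. Primary screen in duplicate at 25 uM; actives followed up in concentration series.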
# [4] = molecular target: Muscarinic acetylcholine receptor M1 (Homo sapiens) (UniProt P11229); test: NVS_GPCR_hM1: NovaScreen (NVS) G Protein-Coupled Receptor Assay for human Muscarinic, M1 Receptor (AID 2283270)
# Sequence of Muscarinic acetylcholine receptor M1 (Homo sapiens) (P11229 whole entry, looked up): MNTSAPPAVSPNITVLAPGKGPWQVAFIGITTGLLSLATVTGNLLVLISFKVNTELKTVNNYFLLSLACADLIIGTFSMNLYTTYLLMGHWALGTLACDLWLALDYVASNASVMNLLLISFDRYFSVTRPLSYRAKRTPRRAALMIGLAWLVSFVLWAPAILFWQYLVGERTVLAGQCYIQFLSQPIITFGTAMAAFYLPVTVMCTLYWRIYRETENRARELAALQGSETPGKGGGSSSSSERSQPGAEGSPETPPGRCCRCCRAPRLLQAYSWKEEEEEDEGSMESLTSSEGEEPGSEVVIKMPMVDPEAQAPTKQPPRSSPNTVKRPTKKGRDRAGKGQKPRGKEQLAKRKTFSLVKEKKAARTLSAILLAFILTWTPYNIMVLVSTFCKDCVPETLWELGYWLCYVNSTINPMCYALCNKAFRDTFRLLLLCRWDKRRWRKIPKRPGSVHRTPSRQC
# Procedure: as §1, with “NVS_GPCR_hM1” for “NVS_GPCR_hAdrb2”, “plate.NVS_GPCR_hM1” for “plate.NVS_GPCR_hAdrb2”, “NVS_GPCR_hM1,” for “NVS_GPCR_hAdrb2,”, “CHRM1.” for “ADRB2.”
# as §2
# [5] = molecular target: D(1A) dopamine receptor (Homo sapiens) (UniProt P21728); test: NVS_GPCR_hDRD1: NovaScreen (NVS) G Protein-Coupled Receptor Assay for human Dopamine Receptor D1 (DRD1) (AID 2283269)
# Sequence of D(1A) dopamine receptor (Homo sapiens) (P21728 whole entry, looked up): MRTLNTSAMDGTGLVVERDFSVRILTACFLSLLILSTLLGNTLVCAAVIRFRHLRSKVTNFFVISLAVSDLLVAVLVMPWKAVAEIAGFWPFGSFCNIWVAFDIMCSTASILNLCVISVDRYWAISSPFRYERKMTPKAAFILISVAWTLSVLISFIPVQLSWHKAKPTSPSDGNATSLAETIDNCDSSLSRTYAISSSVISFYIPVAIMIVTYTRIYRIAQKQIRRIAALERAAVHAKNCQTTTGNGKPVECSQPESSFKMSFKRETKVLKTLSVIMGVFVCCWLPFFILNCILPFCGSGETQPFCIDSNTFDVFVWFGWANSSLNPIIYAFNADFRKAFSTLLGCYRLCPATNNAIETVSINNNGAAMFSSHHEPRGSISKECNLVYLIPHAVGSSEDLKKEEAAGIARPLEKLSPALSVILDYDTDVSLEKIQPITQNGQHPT
# Procedure, shortened: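 Cell-free radioligand binding to human DRD1 from HEK293 membranes, read 1 h after dosing by filter-based scintillation counting. Loss of signal versus DMSO baseline marks displacement. Primary screen at 25 uM single concentration in duplicate; actives followed up in concentration series.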
# [6] = molecular target: human Leukotriene B4 Receptor 1 (LTB4-BLT1), LTB4R (gene 1241) (UniProt Q15722); test: NVS_GPCR_hLTB4_BLT1: NovaScreen (NVS) G Protein-Coupled Receptor Assay for human Leukotriene B4 Receptor 1 (LTB4-BLT1) (AID 2283271)
# Sequence of human Leukotriene B4 Receptor 1 (LTB4-BLT1), LTB4R (gene 1241) (Q15722 whole entry, looked up): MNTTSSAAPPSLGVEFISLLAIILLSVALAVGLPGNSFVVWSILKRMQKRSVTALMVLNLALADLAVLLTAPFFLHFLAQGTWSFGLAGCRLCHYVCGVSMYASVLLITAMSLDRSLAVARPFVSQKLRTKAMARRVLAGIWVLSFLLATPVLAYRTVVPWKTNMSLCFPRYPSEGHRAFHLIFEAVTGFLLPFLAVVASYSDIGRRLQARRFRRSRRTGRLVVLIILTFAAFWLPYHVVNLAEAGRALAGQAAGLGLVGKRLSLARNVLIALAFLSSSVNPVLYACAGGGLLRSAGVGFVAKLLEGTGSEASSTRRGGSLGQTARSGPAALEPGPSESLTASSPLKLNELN
# Procedure, shortened: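 Radioligand displacement binding on receptor extracted from human neutrophils, cell-free, 1 h after dosing; filter-based scintillation counting. Primary screen in duplicate at 25 uM, actives retested in concentration-response up to 50 uM; loss of signal versus DMSO.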
# [7] = molecular target: human Adrenergic, Beta 3 Receptor (Adrb3), ADRB3 (gene 155) (UniProt P13945); test: NVS_GPCR_hAdrb3: NovaScreen (NVS) G Protein-Coupled Receptor Assay for human Adrenergic, Beta 3 Receptor (Adrb3) (AID 2283262)
# Sequence of human Adrenergic, Beta 3 Receptor (Adrb3), ADRB3 (gene 155) (P13945 whole entry, looked up): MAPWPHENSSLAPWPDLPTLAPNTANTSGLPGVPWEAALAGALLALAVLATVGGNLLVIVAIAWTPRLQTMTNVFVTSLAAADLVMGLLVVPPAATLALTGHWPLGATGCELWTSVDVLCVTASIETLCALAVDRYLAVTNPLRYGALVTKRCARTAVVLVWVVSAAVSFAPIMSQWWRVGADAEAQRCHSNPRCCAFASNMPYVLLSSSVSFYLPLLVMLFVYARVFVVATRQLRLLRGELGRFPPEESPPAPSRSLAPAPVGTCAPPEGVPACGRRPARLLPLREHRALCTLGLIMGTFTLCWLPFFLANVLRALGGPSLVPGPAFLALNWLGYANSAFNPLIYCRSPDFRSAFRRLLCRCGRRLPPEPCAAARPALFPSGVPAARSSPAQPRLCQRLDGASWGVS
# Procedure, shortened: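 Membranes from SK-N-MC cells pretreated with isoproterenol and 8-bromo-cAMP were used in a radioligand competitive displacement binding assay. Binding was read by filter-based scintillation counting 1 hour after dosing. Primary screening was in duplicate at 25 uM, with concentration series in follow-up.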
# [8] = molecular target: human Dopamine Receptor D2 (DRD2), DRD2 (gene 1813) (UniProt P14416); test: NVS_GPCR_hDRD2s: NovaScreen (NVS) G Protein-Coupled Receptor Assay for human Dopamine Receptor D2 (DRD2) (AID 2283266)
# Sequence of human Dopamine Receptor D2 (DRD2), DRD2 (gene 1813) (P14416 whole entry, looked up): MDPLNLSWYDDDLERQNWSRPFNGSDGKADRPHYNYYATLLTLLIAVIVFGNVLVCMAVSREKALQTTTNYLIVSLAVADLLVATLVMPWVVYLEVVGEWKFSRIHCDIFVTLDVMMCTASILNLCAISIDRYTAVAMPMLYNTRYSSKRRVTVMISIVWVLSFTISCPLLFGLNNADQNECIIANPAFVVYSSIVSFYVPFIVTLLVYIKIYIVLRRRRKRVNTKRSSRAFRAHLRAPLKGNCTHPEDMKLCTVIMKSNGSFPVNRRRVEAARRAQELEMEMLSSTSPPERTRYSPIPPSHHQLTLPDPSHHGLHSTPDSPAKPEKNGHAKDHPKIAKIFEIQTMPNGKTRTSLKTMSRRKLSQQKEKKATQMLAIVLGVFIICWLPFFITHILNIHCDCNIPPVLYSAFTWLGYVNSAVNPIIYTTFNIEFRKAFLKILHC
# Procedure, shortened: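 Radioligand displacement used human DRD2 membranes extracted from CHO cells and was read by filter-based scintillation counting after 1.5 hours. Primary screening was in duplicate at 25 uM. Loss of signal versus DMSO was fitted, with concentration series in follow-up.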
# [9] = molecular target: Muscarinic acetylcholine receptor M3 (Homo sapiens) (UniProt P20309); test: NVS_GPCR_hM3: NovaScreen (NVS) G Protein-Coupled Receptor Assay for human Muscarinic, M3 Receptor (AID 2283272)
# Sequence of Muscarinic acetylcholine receptor M3 (Homo sapiens) (P20309 whole entry, looked up): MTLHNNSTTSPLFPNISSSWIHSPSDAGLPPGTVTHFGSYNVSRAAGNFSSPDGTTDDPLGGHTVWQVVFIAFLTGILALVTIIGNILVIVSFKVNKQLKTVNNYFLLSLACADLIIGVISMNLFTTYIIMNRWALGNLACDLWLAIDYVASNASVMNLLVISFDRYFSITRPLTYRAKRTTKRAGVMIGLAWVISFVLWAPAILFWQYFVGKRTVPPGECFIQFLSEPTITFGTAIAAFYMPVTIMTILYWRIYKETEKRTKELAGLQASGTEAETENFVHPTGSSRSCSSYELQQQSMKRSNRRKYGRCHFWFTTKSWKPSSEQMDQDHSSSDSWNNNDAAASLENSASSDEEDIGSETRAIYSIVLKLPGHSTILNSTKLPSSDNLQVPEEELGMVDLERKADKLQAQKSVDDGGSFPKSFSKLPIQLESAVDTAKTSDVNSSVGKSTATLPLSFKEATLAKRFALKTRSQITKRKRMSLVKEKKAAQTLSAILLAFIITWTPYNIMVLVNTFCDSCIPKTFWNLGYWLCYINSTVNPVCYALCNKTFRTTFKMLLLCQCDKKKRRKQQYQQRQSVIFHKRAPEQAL
# Procedure, shortened: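 Radioligand displacement binding on human M3 receptor in CHO-derived membranes, 1 h incubation, filter-based scintillation counting. Primary screen in duplicate at 25 uM; actives followed up in concentration series; loss of signal versus DMSO.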
# [10] = molecular target: Type-1 angiotensin II receptor (Homo sapiens) (UniProt P30556); test: NVS_GPCR_hAT1: NovaScreen (NVS) G Protein-Coupled Receptor Assay for human Angiotensin II receptor type 1 (AT1) (AID 2283263)
# Sequence of Type-1 angiotensin II receptor (Homo sapiens) (P30556 whole entry, looked up): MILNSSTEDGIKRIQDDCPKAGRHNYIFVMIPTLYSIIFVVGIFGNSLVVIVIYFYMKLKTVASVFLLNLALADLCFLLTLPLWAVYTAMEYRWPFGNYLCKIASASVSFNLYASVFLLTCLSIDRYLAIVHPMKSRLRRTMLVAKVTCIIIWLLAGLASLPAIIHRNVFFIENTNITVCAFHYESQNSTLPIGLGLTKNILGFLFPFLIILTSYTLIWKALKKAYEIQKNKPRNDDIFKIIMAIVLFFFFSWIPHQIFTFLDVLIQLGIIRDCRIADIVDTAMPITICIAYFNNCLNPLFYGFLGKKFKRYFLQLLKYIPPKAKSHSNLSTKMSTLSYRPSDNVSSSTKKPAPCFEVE
# Procedure, shortened: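 Membranes from KAN-TS cells; radioligand competitive displacement, 3 h, filtration and scintillation counting. Single-point duplicate screen at 25 uM, then concentration-response up to 50 uM for hits; loss of signal fitted versus DMSO.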
compound,measurement,setting,value
COP(=S)(OC)SCn1nnc2ccccc2c1=O,outcome,[1],inactive
same,outcome,[2],inactive
N#Cc1c[nH]cc1-c1cccc2c1OC(F)(F)O2,outcome,[1],inactive
same,outcome,[3],inactive
same,outcome,[4],inactive
Cc1ccc(N=CN(C)C=Nc2ccc(C)cc2C)c(C)c1,outcome,[5],inactive
CCOc1cc(C(C)(C)C)ccc1C1COC(c2c(F)cccc2F)=N1 (centres undefined),outcome,[5],inactive
CN=C=S,outcome,[1],inactive
COc1cc(OC)nc(NC(=O)NS(=O)(=O)c2ncccc2OCC(F)(F)F)n1,outcome,[6],inactive
O=c1n(Cl)c(=O)n(Cl)c(=O)n1Cl,outcome,[4],inactive
CC(C)=CC1C(C(=O)OCc2coc(Cc3ccccc3)c2)C1(C)C (centres undefined),AC50,[5],11.5 µM (active)
Clc1nc(Cl)nc(Nc2ccccc2Cl)n1,outcome,[2],inactive
O=C(O)c1c(Cl)ccc2cc(Cl)cnc12,outcome,[7],inactive
COCC(C)N(C(=O)CCl)c1c(C)csc1C (centres undefined),outcome,[6],inactive
CCCCOCN(C(=O)CCl)c1c(CC)cccc1CC,outcome,[6],inactive
CCCN(CC)CC1COC2(CCC(C(C)(C)C)CC2)O1 (centres undefined),AC50,[3],7.95 µM (active)
same,outcome,[8],inactive
same,AC50,[4],4.97 µM (active)
same,AC50,[9],8.78 µM (active)
Cn1c(-c2ccccc2)cc(-c2ccccc2)[n+]1C,AC50,[4],2.84 µM (active)
same,AC50,[9],9.02 µM (active)
CC(C)Oc1cccc(NC(=O)c2ccccc2C(F)(F)F)c1,outcome,[7],inactive
CCOP(=O)(OCC)Oc1nc(Cl)c(Cl)cc1Cl,outcome,[2],inactive
same,outcome,[5],inactive
COC(=O)N(C(=O)N1CO[C@@]2(C(=O)OC)Cc3cc(Cl)ccc3C2=N1)c1ccc(OC(F)(F)F)cc1,outcome,[10],inactive
same,outcome,[6],inactive
Nc1c(Cl)c(Cl)nc(C(=O)O)c1Cl,outcome,[1],inactive
CCCCC(C#N)(Cn1cncn1)c1ccc(Cl)cc1 (centres undefined),AC50,[4],5.56 µM (active)
same,AC50,[9],8.08 µM (active)
COC(=O)NS(=O)(=O)c1ccc(N)cc1,outcome,[1],inactive
same,outcome,[4],inactive
CCCCC(O)(Cn1cncn1)c1ccc(Cl)cc1Cl (centres undefined),outcome,[6],inactive
OC(c1ccc(Cl)cc1)(c1ccc(Cl)cc1)C(Cl)(Cl)Cl,outcome,[8],inactive
CCC(C)n1c(=O)[nH]c(C)c(Br)c1=O (centres undefined),outcome,[2],inactive
same,outcome,[9],inactive
O=C1C2CC=CCC2C(=O)N1SC(Cl)(Cl)Cl (centres undefined),AC50,[10],13.4 µM (active)
same,AC50,[8],25 µM (active)
same,AC50,[5],9.65 µM (active)
Cc1cc(C)nc(Nc2ccccc2)n1,AC50,[9],12.4 µM (active)
CC1(C)C(C=C(Cl)Cl)C1C(=O)OC(C#N)c1cccc(Oc2ccccc2)c1 (centres undefined),outcome,[10],inactive
CC(C)(C)C(=O)C(Oc1ccc(Cl)cc1)n1cncn1 (centres undefined),AC50,[6],11.8 µM (active)
same,outcome,[9],inactive
CCSC(=O)N1CCCCCC1,AC50,[9],8.57 µM (active)
CN/C(=N\[N+](=O)[O-])NCc1cnc(Cl)s1,outcome,[7],inactive
